An excerpt weighted towards active compounds, which were near 9% of everything screened.
ALDH1A1 block – qHTS Assay for Inhibitors of Aldehyde Dehydrogenase 1 (ALDH1A1); 220,000 compounds, 7.3% hits; Potency, µM (highest dose often 75.3 µM), without a hit: top-dose activity, negative = inhibition, usual class: inhibitors; Aldehyde dehydrogenase 1A1 (Homo sapiens), P00352; Purified ALDH1A1, NADH fluorescence, propionaldehyde substrate;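 also: potency is read from the fitted curve at half-maximal effect; plate controls were no enzyme wells and a reference inhibitor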
Target sequence (P00352 whole entry, looked up): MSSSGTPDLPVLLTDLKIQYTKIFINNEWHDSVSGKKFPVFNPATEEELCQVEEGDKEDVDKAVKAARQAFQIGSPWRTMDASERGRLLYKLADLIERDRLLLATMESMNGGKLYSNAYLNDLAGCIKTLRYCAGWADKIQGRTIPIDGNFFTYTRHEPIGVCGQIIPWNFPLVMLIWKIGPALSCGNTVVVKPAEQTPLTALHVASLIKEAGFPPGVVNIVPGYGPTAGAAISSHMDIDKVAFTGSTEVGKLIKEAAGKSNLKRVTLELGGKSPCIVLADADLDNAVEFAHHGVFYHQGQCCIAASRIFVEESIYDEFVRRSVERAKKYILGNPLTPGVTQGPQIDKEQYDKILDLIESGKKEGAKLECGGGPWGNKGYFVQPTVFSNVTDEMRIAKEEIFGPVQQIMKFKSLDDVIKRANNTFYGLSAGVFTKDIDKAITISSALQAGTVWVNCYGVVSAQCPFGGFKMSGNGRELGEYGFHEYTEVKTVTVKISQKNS
HPGD block – qHTS Assay for Inhibitors of HPGD (15-Hydroxyprostaglandin Dehydrogenase); purified HPGD, NADH fluorescence kinetic, PGE2 substrate; Potency, µM, for inactives: at the highest dose activity change, negative = inhibition, usual class: inhibitors; AID 894, 2007; 15-hydroxyprostaglandin dehydrogenase [NAD(+)] (Homo sapiens), P15428; 150,000 compounds, 4.3% hits; also: potency is read from the fitted curve at half-maximal effect
Target sequence (P15428 whole entry, looked up): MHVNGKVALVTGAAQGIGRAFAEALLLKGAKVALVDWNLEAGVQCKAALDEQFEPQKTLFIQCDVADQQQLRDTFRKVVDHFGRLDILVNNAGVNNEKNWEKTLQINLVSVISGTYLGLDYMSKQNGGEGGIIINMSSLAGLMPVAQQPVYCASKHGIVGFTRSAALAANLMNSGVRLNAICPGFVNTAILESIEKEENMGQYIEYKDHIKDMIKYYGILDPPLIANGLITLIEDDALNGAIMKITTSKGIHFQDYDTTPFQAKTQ
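20 nM HPGD preincubated 15 min at room temperature with compound in 50 mM Tris-HCl pH 8, 0.01% Tween 20. Started with 1 mM NAD+ and 30 uM prostaglandin E2; NADH fluorescence (360/450 nm) read 5 times over 30-s intervals, last minus first.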
IMPase inh – qHTS Assay for Identifying the Cell-Membrane Permeable IMPase Inhibitors | AID 901, 2007 | inhibition (IP1 accumulation), % at 46.1 µM | 120,000 tested, under 10 active | CHO-M1 cells, IP1 accumulation, HTRF TR-FRET ratio | Inositol monophosphatase 1 (Rattus norvegicus), P97697; active = well fitted curve in the direction sought with a large enough effect in the signal ratio, not every such curve was filed as active; inconclusive = small, poorly fitted or top-dose-only effect, or a change in a side signal; inactive = no such curve, though single readings can be large or run the other way; the % refers to the signal ratio;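 also: cells stimulated with carbachol in lithium chloride buffer; plate controls were DMSO basal wells for no effect and reference inhibitor wells for full effect; higher means more IMPase inhibition seen as more IP1 and lower FRET ratio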
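Cellular IMPase inhibition is scored as a rise in cytosolic IP1, detected by competitive TR-FRET between d2-labelled IP1 and a europium anti-IP1 antibody. M1-expressing CHO cells were stimulated with carbachol for 30 min at 37C, with lithium (50 mM LiCl) present in the buffer.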
* = called active by the depositor; ? = inconclusive; · = not tested or not shown; [ ] = remark or other dose. Unless noted, calls follow the shape of the dose curve; as a rule, active = well fitted inhibition curve with a large enough effect (not every such curve was filed as active); inconclusive = small, poorly fitted or top-dose-only effect, or another doubt; inactive = no such curve, though single readings can be large or run the other way. Unless noted, % is scaled to controls: 0 for no effect and ±100 for the full control effect.

SMILES | ALDH1A1 block | HPGD block | IMPase inh
CC(C)C(OC(=O)c1nsc(Cl)c1Cl)C(=O)NCc1ccc2c(c1)OCO2 (stereo unspecified) | -5.3% | 2.24µM* | -1.1
O=C(Nc1ccccc1)C1=C[C@H](c2coc3ccccc3c2=O)C[C@H](OCc2ccc(CO)cc2)O1 | -6.7% | · | ·
COc1ccccc1C(=O)/C=C/c1ccc(N2CCCCC2)c([N+](=O)[O-])c1 | 6.31µM* | -10.5% | 6.1
Cc1[nH]c2ccc(-c3nnc(SCC(=O)c4ccccc4F)o3)cc2c1C | 1.8% | · | -2.2
Cc1cccc(CN2CCN(Cc3ccc4nonc4c3)CC2CCO)n1 (stereo unspecified) | -7.5% | · | ·
CC12CCC3C(CC3(C)C)C(C)(CCC1=O)O2 (stereo unspecified) | 15.7% | 0.8% | ·
C[C@@H]1CCC2[C@](C)(CO)C(O)CC[C@@]2(C)[C@@]12CC[C@](CO)(CCO)O2 (stereo partly specified) | 3.0% | -3.8% | ·
C=CCn1c(-c2cccc(Cl)c2)n[nH]c1=S | 11.2µM* | ? | -22.3
CC(=O)C[C@H](O)[C@@H](NC(=O)OC(C)(C)C)C(C)C | -5.0%[13.5 µM] | · | ·
CC(C)C[C@H](N)C(=O)N[C@H](C(=O)N[C@H](C(=O)N[C@@H](Cc1ccc(O)cc1)C(=O)N1CCC[C@H]1C(=O)N[C@@H](Cc1c[nH]c2ccccc12)C(=O)N[C@H](C(=O)N[C@@H](CCC(N)=O)C(=O)N[C@@H](CCCN=C(N)N)C(=O)O)[C@@H](C)O)C(C)C)C(C)C | 17.9% | · | ·
COc1ccc(CNC(=O)CN(Cc2ccc(Cl)cc2)S(=O)(=O)c2ccccc2)cc1 | 2.24µM* | 2.7% | 5.3
COc1ccc(S(=O)(=O)N(C)c2ccc(C(=O)NC3CCCC3)cc2)cc1 | -7.5% | · | ·
COc1cccc(C(=O)Nc2cccc(NC(=O)c3ccc(Cl)cc3Cl)c2)c1 | · | · | -11.4
Oc1cc2c(c(Cl)c1O)CCNC[C@H]2c1ccccc1 | 5.2% | -17.8% | 12.2
CCOc1nc(NCc2ccco2)nc(Nc2ccccc2F)n1 | 8.1% | -13.8% | 7.5
Cn1c(SCC(=O)NNC(=O)c2ccc(Cl)cc2)nnc1-c1cccnc1 | 2.2% | · | ·
CN1CCN(C(=S)c2ccc(Br)cc2)CC1 | -38.8% | · | 5.7
CC1(C2CC2)NC(=O)N(CC(=O)Nc2ccccc2-c2ccccc2)C1=O (stereo unspecified) | 17.8µM* | · | ·
Cc1ccc([N+](=O)[O-])c(C)c1 | -2.4% | -2.4% | ·
CCCN(CC(=O)Nc1ccccc1C)C(=O)/C=C/c1cccs1 | ? | -11.1% | 5.0
O=C(NCCc1c[nH]c2ccccc12)C(=O)NCC1OCCCN1S(=O)(=O)c1ccc(F)cc1 (stereo unspecified) | ? | -14.8% | ·
CC(C)OC(=O)c1c(-c2ccc(C(C)C)cc2)csc1NC(=O)C1CCCO1 (stereo unspecified) | 10.0% | -12.3% | 1.4
COC(=O)c1c(C(=O)OC)c2n(c1C)CCC2 | 7.0% | -4.9% | 0.6
CCn1cc(C(=O)OCC(=O)Nc2c(C)cccc2C)c(=O)c2ccc(C)nc21 | -14.7% | · | ·
CC(=O)[C@H]1CC[C@H]2C3CC=C4C[C@@H](O)CC[C@]4(C)C3CC[C@]12C (stereo partly specified) | 6.3% | · | ·
SMILES | ALDH1A1 block | HPGD block | IMPase inh
Cc1ccc(Nc2nnc(SCC(=O)Nc3cccc(S(=O)(=O)N4CCCCC4)c3)s2)cc1 | -4.7% | -11.8% | 3.7
O=C(NC1CCS(=O)(=O)C1)/C(=C\c1ccc(F)cc1)NC(=O)c1ccccc1 (stereo unspecified) | -2.0% | · | ·
CCCNC(=O)c1ccc2c(=O)n(Cc3ccco3)c(=S)[nH]c2c1 | 7.08µM* | · | ·
CC(C)Cn1c(N)c(C(=O)COC(=O)c2ccc(O)cc2)c(=O)n(C)c1=O | 7.94µM* | · | ·
COC(=O)c1cc(=O)n(Cc2cccs2)c(=Nc2ccc(F)cc2)s1 | 10µM* | · | ·
COC(=O)c1cccc(NC(=O)CSc2nnc(C)n2C)c1 | -7.5% | · | ·
COc1ccc(CNC(=O)c2nnn(-c3cccc(C(F)(F)F)c3)c2N)cc1 | 1.2% | · | ·
CC1CCN(C(=S)c2ccc(O)cc2)CC1 | ? | 31.6µM* | 3.9
COc1cc(CCC(=O)N2CCN(c3ncccn3)CC2)cc(OC)c1OC | 3.8% | · | ·
CC(C)(C)c1ccc(-c2nnc3sc(-c4ccncc4)nn23)cc1 | 12.6µM* | ? | -0.7
CN(c1ccc(C(=O)N2CCN(Cc3ccc4c(c3)OCO4)CC2)cc1)S(=O)(=O)c1ccccc1 | 7.6% | -8.9% | 5.7
COc1ccccc1NS(=O)(=O)c1cc(NC(=O)CNC(=O)c2ccccc2)ccc1C | -14.3% | -12.5% | ·
COc1ccc(OC)c(C(=O)CN2CCN(S(=O)(=O)c3ccc(Br)cc3)CC2)c1 | 1.58µM* | -29.5% | -0.1
O=C(Nc1cccc(NC(=S)NC(=O)c2cccs2)c1)c1ccccc1 | ? | -10.2% | ·
CCN1CCC(CNCc2cn(-c3ccc(OC)cc3)nc2-c2ccccc2Cl)C1 (stereo unspecified) | -9.4% | · | ·
Cc1ccc(-c2nnc(N3CCOCC3)c3ccccc23)cc1S(=O)(=O)NCC1CCCO1 (stereo unspecified) | 4.6% | -4.1% | -3.0
COc1ccc(-c2nnc(SCc3c(C)noc3C)n2N)cc1OC | 0.2% | -10.6% | 6.6
COc1ccc(NC(=O)CN2CCN(CC(=O)Nc3ccccc3F)CC2)c(OC)c1 | 17.8µM* | -15.6% | -0.4
COc1ccccc1N1C(=O)CC(N2CCc3ccccc32)C1=O (stereo unspecified) | ? | -13.4% | 2.8
CCCc1nc2oc(C(=O)OCC)c(N)c2c2c1COC(C)(C)C2 | ? | ? | -17.1
Cc1ccc(C(=O)CSc2nnc(-c3ccc4[nH]c(C)c(C)c4c3)o2)cc1C | 1.41µM* | -7.5% | -7.0
COc1ccc(/C=N/NC(=O)c2ccc(=O)n(C)c2)cc1OC | -6.9% | · | ·
CC(=O)NCc1ccc(C(=O)CCl)cc1 | 0.355µM* | · | ·
CC(C)(C)NC(=O)CSCc1c(Cl)cccc1Cl | 4.8% | 25.1µM* | ·
CCCOc1ccc(C(=O)Nc2cc(-c3nn4c(C)nnc4s3)ccc2C)cc1 | -6.4% | 1.26µM* | 1.4
SMILES | ALDH1A1 block | HPGD block | IMPase inh
C=CCOC(=O)c1[nH]c2c(c1C)C(=O)CC(c1cc(OC)c(OC)c(OC)c1)C2 (stereo unspecified) | ? | -2.4% | 15.9
Cc1cccc(N=N/C(=C\O)C(=O)c2cccs2)c1 | 8.91µM* | · | ·
c1ccc2c(-c3nnc4n3CCCCC4)c[nH]c2c1 | -15.2% | 25.1µM* | 7.4
CCN1C(=O)C(CC(=O)Nc2ccc(OC)cc2)N(CCN2CCOCC2)C1=S (stereo unspecified) | -13.7% | · | ·
O=C(C1CCCO1)N1CCN(C(=S)Nc2ccccc2F)CC1 (stereo unspecified) | -5.3% | -5.2% | ·
CC1(C)CC(=O)C(C=NCCN2CCN(C(=S)Nc3ccc(F)cc3)CC2)=C(O)C1 | ? | -7.8% | 7.9
Cc1cc(=O)c2c(O)c(O)ccc2o1 | -6.9% | -18.5% | 11.4
CN(C)/C=C/c1onc(-c2c(F)cccc2Cl)c1C#N | 3.55µM* | · | ·
CCCCc1cc2c(cn1)C(=O)C(C)(OC(C)=O)C(=O)C2 (stereo unspecified) | 1.26µM* | -3.5% | ·
COc1ccc(CCNC(=O)c2ccc3nc(-c4ccco4)c(-c4ccco4)nc3c2)cc1OC | 0.316µM* | ? | ?
CCOc1ncccc1C(=O)OCc1cccc([N+](=O)[O-])c1 | 4.8% | · | ·
CCC/C=C(\CCC)C(NC(=O)c1cccs1)c1ccc(C(=O)OC)cc1 (stereo unspecified) | -4.0% | -25.3% | ·
O=C(CN(Cc1ccc(Cl)c(Cl)c1)S(=O)(=O)c1ccccc1)N/N=C\c1ccc2c(c1)OCO2 | -8.9% | ? | 1.1
CCOC(=O)C1CCN(CC(=O)Nc2cc(C)c3c(=O)oc4ccccc4c3n2)CC1 | · | · | 7.1

Screening results from PubChem BioAssay.
